According to PubChem BioAssay AID1159506 (National Center for Advancing Translational Sciences (NCATS), 2015):
The full ranking holds about 59,000 sequences; the median of the read-out is about -0.00055, and the lowest 2% start at about -2. This excerpt belongs to a sample that is enriched for the lowest values.

assay: Identification of proteins required for the processing of the EWS-FLI1 nascent transcript; settings: TC32 Ewing sarcoma NR0B1-luc vs CMV-luc (EWS-FLI1 target promoter against control promoter), 48 h; screened at 20 nM (by protocol);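 note: robust z of luciferase light less the median z of siRNAs with the same seed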
Procedure, shortened: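 Three siRNAs per gene, each in a separate well at 20 nM, were transfected into TC32 cells bearing either reporter construct. Luminescence was measured two days on, and per-gene comparison relied on seed-corrected Z values.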

| Sequence | seed-corrected z-score |
| --- | --- |
| AAUCUGUCUGUAGGUAUCC against TBC1D22B | -0.38 |
| AUCCAGUUAAUUCCAGAUG against NUDT1 | -3.9 |
| AUAGGACUGACAGUGUUCA against STAC3 | 1.13 |
| UACACGUACGGGAUAUUUG against HTR3A | -0.067 |
| AUCUUGGACAGAUAUAAUC against RNF126 | -2.4 |
| UCAUUUUGAAUUGAAGAUG against FAM76A | 0.228 |
| UCAAAGGUCACGGUCAGGA against PRDM15 | -1 |
| UAUGGAGAGAGAAUAACUG against SDHC | 0.151 |
| UUGUAGAUGCUGAAUGUCC against DNAAF1 | 0.337 |
| UUGUUGGACAAGUCGAUGG against LRRC57 | 0.339 |
| UCAGCUGCACUUUCAGUAG against GOLGA8J | -1.61 |
| UCAGGUACGACUUUCGAUA against C1orf109 | -1.21 |
| UCUGCGUUCUGAUUGGUGG against ANKRD55 | -4.59 |
| ACGGAUUCUAGUUUAGAUG against KIAA0232 | 2.72 |
| UCUUGAAUUGAGCAAGUCC against MGAT5 | 0.401 |
| AUAGAGCUUAUAGAAGCGG against USP11 | 0.792 |
| UUCAUCACCAGCUCUUUCC against CLEC4F | -0.0692 |
| AGACGAUCAAGCUCUGGUG against CYB5R4 | -0.548 |
| AUAGUGACCACCCUCAAUC against SPTA1 | 0.293 |
| UAUCUUCACUGAAUUGACC against ARL8B | 0.269 |
| AAAGUGAUUCCCACAGCUG against CCS | 1.5 |
| UAGUUUAACCUUGUCAUCC against CASC4 | -0.368 |
| UUGGGAUAAUGAUUGUUAC against OR10AG1 | -0.676 |

| Sequence | seed-corrected z-score |
| --- | --- |
| AUAGGUAUCAGGCACCCAG against GABRB2 | 1.35 |
| UAUCUAAUUGAUGACAUGC against ETAA1 | 0.0808 |
| AAACUUGGUUGAGUGAUCC against KRBA2 | 0.654 |
| AUAGUAAGCAGCCUUCUGC against HOXD3 | -3.99 |
| AAGGUUGCUCGUUCUAUGG against CASP5 | -2.33 |
| UAUAGGUGUAGAUUACAGG against OR13G1 | -0.49 |
| AUACUCCACACCACAAAGC against LTB4R | 0.354 |
| UAAUCUAUUGAUAUGCUGG against SLC25A32 | 0.699 |
| UGAAUUUCCGGUGCUUGCC against PDGFB | -0.605 |
| UAUCGAAGAUAAAUCAGCC against SLC7A11 | 0.269 |
| UUUGCGAUCUUCGAAGCCC against REEP3 | -0.668 |
| UUUUGGUCACUUCAAAUUC against MYDGF | -2.17 |
| UUGUUGGACAGUUGAAUCG against SEC62 | 0.834 |
| UAUGUAACUGACAAUGACG against ADGRA3 | -0.447 |
| AAUUUUAUCACCCAGAAAC against FCGR2B | 0.134 |
| UGUUCUAUAGGUAACACUC against ZNF559 | -0.628 |
| UGUAGGUGUAGGCUGUUCG against RFX2 | -4.23 |
| UUGGAGCACUGUAAAGGCC against ZFP14 | 0.456 |
| UCCAUCGUCAAUGUUAUCC against HNRNPH3 | -5.45 |
| AUGUGGGUAAAAACUUGCU against NGRN | -2.09 |
| UAUUUGGGUGGUUCAGUUG against NEK6 | -0.0182 |
| UAUGAUUUAAUCACCUCCU against LOC653513 | 0.00911 |
| UGCGGAUACAGAUCACUCC against WDR87 | -2.28 |

| Sequence | seed-corrected z-score |
| --- | --- |
| ACCUUAGUAAGAUCCAUUC against OSBPL9 | 0.727 |
| UUACAGGUAGCGGCAAGCA against SP8 | 0.823 |
| UGCGGAUCAAGUCUGAGAC against MSH5 | -0.442 |
| AAGGCUCUGACAACGAUUC against LMNB1 | -1.07 |
| UUUGUUGUCUGGUUGGAGC against ZDHHC14 | -0.328 |
| AACCAUACUACAGUCAAUC against TIMM17A | 0.0529 |
| UCAGAAAUGACCUUGUUGC against LOC729187 | 1.39 |
| UUUAGGAACCUUGACUAGC against GTF2F2 | 0.153 |
| AUAGUCAGCUGUGCUCUGC against FLJ16423 | -0.343 |
| AAACCGAUAAGAACUGAGA against TMEM41A | 0.54 |
| UUGUGGUAGAUGGGACUGG against DOK3 | -3.05 |
| UGUAGAAUGAUCACCAACC against PCNX4 | 0.471 |
| AAUCAGUCAGGUAAAUGCC against ENTPD1 | 0.248 |
| UGAAAUGCUAAUGCGUGGG against RBM33 | 0.224 |
| AUGCUUAUAAUGACCACCA against SLC51B | -2.22 |
| AAAGUUACGCACCCAAUUG against GBA | 0.249 |
| UUGCGAACAAUAGGGUUAG against PZP | -0.222 |
| UUUCCUGUAAAUCCCACAG against TSSC1 | 0.399 |
| UUGACAGUUUCCAUCAGGC against PLIN3 | 0.105 |
| UUCGUGACUGUCAUCAUCC against CARD11 | 0.437 |
| UUGUCUAGAAAAGUCCUGG against UMODL1 | -2.58 |
| AAGGUGCACAAGUAAAGCC against LOC730100 | -2.05 |
| AUAUGUUUACUACCGGUGC against CYP4Z1 | -0.0519 |

| Sequence | seed-corrected z-score |
| --- | --- |
| UUCUCUCAAGCUUCAAUGG against ZNF286A | 0.716 |
| UCUUUGUACGCAUCAAGUG against NPY1R | -0.0164 |
| UACCGUGACAAAAUAAGUG against LOC728175 | 0.818 |
| AAAGCGAAGAGGUCUAGGC against PASK | 0.632 |
| UCUCCUUUUAGCAUGAUCC against SNRPE | -2.15 |
| UCCAGGUCUAGAACUUGCG against DACH1 | -0.158 |
| UAGGGUGAGUCAAUAAUGG against CSTF2T | -0.0525 |
| UUAUUGGUUGUGACUUUCC against TSLP | 0.686 |
| UCUGUGAACACCGGCAUGU against NCLN | 2.18 |
| UAAAUUUGCAUGAAGGUGU against TMEM179 | 0.108 |
| UUUUGGUCGUCGUUCUUCU against COMP | -2.12 |
| UCCGUUCACAUUCAGGAUC against SLC6A16 | -0.88 |
| ACAGAUCAAAGAACUGUCC against LGALS4 | 0.144 |
| UCCGGUAAGACAUUCUCUG against EAPP | 0.402 |
| AAUGUUGUCAUAGCCGAUG against PSTPIP2 | -0.92 |
| UCAGUAGGCAUUGGAGCGG against CEBPA | -0.0618 |
| UAUUCACCCAGAACUGUUG against CYP24A1 | 0.031 |
| UGACUUUAAGUUUUGGGCC against LINC00999 | 0.159 |
| UUUCGAAUUAACGCAACUG against HECTD1 | 0.00197 |
| UAACUAUAGUGGUUAGGUC against IL7R | -0.304 |
| UCUGGUGGUGGUCUGAGUC against ZFP64 | -3.19 |
| UGAUCGUACAGGUGCAUCG against IL1B | -0.147 |
| UAUCUUUUCCCAGUUGGAC against MSRB3 | -2.11 |

| Sequence | seed-corrected z-score |
| --- | --- |
| UGUUGUACCACUGUCAGAG against PPM1G | -0.406 |
| UUAUUGGAGAGCACCUGGU against PADI3 | 0.0879 |
| UAAGGUUCGACCUGCAGAG against MNX1-AS1 | -2.4 |
| UCGAUUUUGAGAAUCAAUG against VPS45 | 0.271 |
| UAAGCAGCUUGUAUUGCUC against KIAA0513 | 0.461 |
| UUUGGAACUGGUCAUGUGU against RPL29P30 | -3.1 |
| UUACGUUCUUGAAAGGCGG against IARS | 1.47 |
| UCAGCAACAACGGAUAUCG against PLEKHG7 | -0.178 |
| UCUGGUUCUUGUUCAAGUG against PCDH17 | -1.28 |
| UCGUACUUUAAAGAUGUCC against CR1 | -0.43 |
| UUCUCGUGCACUGUCAAAG against SMU1 | -3.77 |
| AGUCUUAUCAGCACCCUUU against MTPN | -11.9 |
| UUUCACUCCACUGAAGUAC against CDKL1 | -0.736 |
| AAAGUGCCCAAAACGAUGG against ATP2B3 | 0.438 |
| UAUGCAGUCUGGGUAACCC against C10orf11 | 0.746 |
| UAAUUCACUAACUUCAAGC against SLC37A3 | 0.139 |
| AUCUGGACCACUAUUUCUU against RSPH9 | 0.909 |
| AAUUCGCAAAGAAUGAUGC against CNN1 | 0.159 |
| UUCUUCUCGGCCUGUUUCC against RPL13A | 0.511 |
| UCUUGCUCCAAACCUGCUC against KLHL34 | -0.143 |
| UGACCUGUAGCGUUGCAGC against EFCC1 | -0.581 |
| UCCAGGUCAAGGGUAACGG against KIF7 | -0.853 |
| UGUAUCCUAAGGUAUCGGC against VWA8 | -0.221 |

| Sequence | seed-corrected z-score |
| --- | --- |
| UUCGGUCUGCUAAUGCUGG against CNOT2 | 1.7 |
| UUCCGGUCAUAAUUCAGCC against PPFIA4 | -0.228 |
| AAAAGGUAAACAGUGCUGG against HCAR1 | -2.61 |
| AGAUCUAAUAACAAUAAGC against EIF2S3 | -2.28 |
| UGAGGCUCCAGUUUCAGGC against SLC3A2 | 1.53 |
| UCUCAUACUUCCCAUGCCC against LSP1 | -0.209 |
| UGCGCUUACGCUUCUUACC against HIST1H2BB | -0.822 |
| AAGUUGAAGAUAAGAGUCC against C11orf63 | -0.178 |
| UACAUGGUAAUAACUUUUC against MARCKS | -0.217 |
| AACGUGUAGAUCUUCAUGA against UBXN6 | -1.15 |
| UUGCAUGCAAUGGUGAGGC against S100A10 | -1.4 |
| UUGAGUGCAAAGGCUUGUC against SLC25A12 | 1.4 |
| UGCCUGGAGAGAGUGUACG against PGLYRP1 | -0.292 |
| UAGGAGCAGAGGAAUCUUC against SLC35F4 | 0.0717 |
| UCUUUGAACAGGAUAAACC against HNRNPAB | 0.756 |
| AUAUUUAUUGGGCAGUGGA against PYDC1 | -0.518 |
| UGUAGAAUGAGUAGGCGGC against NMT2 | -0.0232 |
| UAUCCCAAUACAAAGUACU against RCE1 | -1.06 |
